Assay outcomes deposited in PubChem by several laboratories.
Sampled rows, rich in hits. Any-hit rate of the full collection: about 6.6%.
NR3A LBD binder – modulates the human NR3A ligand-binding domain; NR3A LBD differential scanning fluorimetry, Tm shift; 0% = protein alone, 100% = glycine-bound protein; Tm shift relative to glycine control, % at 25 µM; hit rate 2.5% among 340,000;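 active = melting temperature shift of at least 10% of the positive control shift, at one fixed dose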
Beta apoptosis – blocks beta cell apoptosis; protection from apoptosis, % (test concentration not listed); AID 435005; hit rate 0.8% among 300,000; INS-1E cytokine-induced death, ATP luminescence, 48 h; percent of positive-control rescue, neutral wells zero;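 active = Every replicate reaches about 75%, or at least half do and their mean reaches it too, limit read from the data; inconclusive = At least half of replicates reach the limit but their mean does not; inactive = Under half of replicates reach the limit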;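 also: higher means more ATP so stronger rescue from cytokine killing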
MPTP block – inhibitors of mitochondrial permeability transition pore | isolated mouse mitochondria, Ca2+ swelling absorbance, 30 min | inhibition, % at 10 µM | hit rate 1.4% among 360,000 | AID 602449;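 active = inhibition of 50% or more, scaled per plate between neutral and stimulator controls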
Mdm2 MdmX PPI – human Mdm2/MdmX binding inhibition; O15151+Q00987; SaOS-2 split-luciferase Mdm2/MdmX complementation, luminescence; inhibition, % at 8 µM; hit rate 3% among 330,000; AID 485346;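 active = inhibition of at least 50% at 8 µM in the primary screen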
Target sequence (O15151 whole entry, looked up): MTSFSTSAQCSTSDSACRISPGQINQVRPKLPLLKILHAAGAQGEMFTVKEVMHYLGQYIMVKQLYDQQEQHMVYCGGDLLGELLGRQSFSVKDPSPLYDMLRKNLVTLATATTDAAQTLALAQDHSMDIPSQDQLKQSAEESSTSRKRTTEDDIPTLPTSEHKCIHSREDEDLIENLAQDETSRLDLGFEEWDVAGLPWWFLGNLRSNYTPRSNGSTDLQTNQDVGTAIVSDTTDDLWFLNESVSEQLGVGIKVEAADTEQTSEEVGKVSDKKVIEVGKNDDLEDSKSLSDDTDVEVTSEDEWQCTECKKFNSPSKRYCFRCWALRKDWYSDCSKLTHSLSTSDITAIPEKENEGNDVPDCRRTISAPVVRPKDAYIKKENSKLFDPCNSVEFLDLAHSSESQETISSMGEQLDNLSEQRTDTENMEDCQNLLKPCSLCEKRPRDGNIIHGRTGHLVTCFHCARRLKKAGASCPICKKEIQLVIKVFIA
Target sequence (Q00987 whole entry, looked up): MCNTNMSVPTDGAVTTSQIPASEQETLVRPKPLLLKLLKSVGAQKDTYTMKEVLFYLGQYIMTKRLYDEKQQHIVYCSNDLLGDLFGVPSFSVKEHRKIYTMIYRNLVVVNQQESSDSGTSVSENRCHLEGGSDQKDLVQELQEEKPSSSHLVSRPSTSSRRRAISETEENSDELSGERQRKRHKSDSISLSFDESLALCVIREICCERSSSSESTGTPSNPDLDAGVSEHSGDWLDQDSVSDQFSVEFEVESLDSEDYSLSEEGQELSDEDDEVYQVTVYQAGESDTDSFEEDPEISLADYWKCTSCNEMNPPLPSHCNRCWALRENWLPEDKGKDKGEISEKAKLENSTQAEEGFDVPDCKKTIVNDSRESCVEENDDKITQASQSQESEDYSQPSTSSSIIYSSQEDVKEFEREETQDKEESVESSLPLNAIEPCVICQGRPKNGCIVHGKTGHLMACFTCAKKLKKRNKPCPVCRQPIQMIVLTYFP
Gli-Sufu antag – blocks Gli-Sufu signaling in a luciferase reporter; hit rate 0.74% among 340,000; Sufu-KO-LIGHT fibroblasts, Gli luciferase reporter luminescence; inhibition, % at 5 µM;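 active = inhibition above about 55%, limit read from the data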
CSC inhib – cancer stem cell inhibition; cancer stem cell-like cells viability, luminescence; hit rate 1.1% among 300,000; inhibition, % at 7.5 µM; in the data active = inhibition above about 75%; inconclusive = no clear call, values can overlap the other calls; tested in HMLE shEcad cells
Mdm2-MdmX conf – human Mdm2/MdmX binding inhibition, confirmed. shares compounds with Mdm2 MdmX PPI. luminescent assay. inhibition, % at 8 µM. hit rate 55% among 10,000; in the data active = inhibition above about 40%
FLuc counter – inhibits full-length luciferase, flagging false Mdm2/MdmX hits; SaOS-2 full-length luciferase counterscreen, luminescence; inhibition, % at 8 µM; hit rate 77% among 6,200; shares compounds with Mdm2 MdmX PPI;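 active = mean inhibition at 8 µM reaching about 37%, which flags the compound as non-specific, limit read from the data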;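 also: p53-null SaOS-2 cells with luciferase driven by a doxycycline-inducible promoter; compound on cells about two nights before reading with doxycycline added after day one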
Numbers stand for hits; 0 = inactive; ? = inconclusive; - = no result given; ! = not confirmed by another sample.

SMILES	NR3A LBD binder	Beta apoptosis	MPTP block	Mdm2 MdmX PPI	Gli-Sufu antag	CSC inhib	Mdm2-MdmX conf	FLuc counter
Cc1ccc(NC(=O)CN(C)C(=O)c2ccc(S(=O)(=O)N(C)c3ccccc3)cc2)cc1	0	0	0	0	0	0	-	-
COc1cccc(CN2CCC2(C)C(=O)Nc2ccc(Cl)c(Cl)c2)c1F (stereo not given)	-	-	0	-	-	-	-	-
Cc1nnc(-c2ccccc2)c(=O)n1/N=C/c1c(O)ccc2ccccc12	0	88	0	54	91	0	57	0
CC(=O)NC(c1ccccc1)c1cc(Cl)c2cccnc2c1O (stereo not given)	0	98	0	77	0	104	64	0
COc1ccc2[nH]c3c(c2c1)CCN1C(=O)C(CC(=O)NCC24CC5CC(CC(C5)C2)C4)C[C@H](C(=O)N2CCOCC2)[C@@]31C (stereo not given in full)	0	-	0	0	0	-	-	-
CCCCCCNC(=O)c1cn(CC)c2cc(N3CCN(C)CC3)c(F)cc2c1=O	0	0	0	51	0	0	0	-
Cc1ccc(-c2cc(C(F)F)n3ncc(C(=O)Nc4c(C)nn(Cc5ccccc5Cl)c4C)c3n2)cc1	0	0	0	78	0	0	0	-
Cc1cc(=O)oc2cc(OCc3ccc(C(=O)OCC(=O)NC4CCS(=O)(=O)C4)cc3)ccc12 (stereo not given)	0	0	0	51	0	0	0	-
O=C(NCc1cccnc1)c1ccc(CS(=O)(=O)c2ccc(Cl)cc2)o1	0	0	0	0	0	0	-	-
Cc1c(CCC(C)C)c(=O)n2c([nH]c3ccccc32)c1C#N	0	0	0	72.6	0	0	53.1	44.8
CCOc1ccccc1C(=O)N/N=C/c1coc2ccc(C)cc2c1=O	0	0	0	79	0	0	0	-
O=[N+]([O-])c1cc(CN2CCN(c3ccccc3)CC2)c(O)c2ncccc12	0	95	0	75	80	0	79	42
Cc1ccc(NC(=O)c2cc3c(=O)oc4ccccc4c3s2)nc1	0	0	0	63.3	0	0	0	-
COc1cc(-c2ccc3sc(-c4ccsc4)c(C#CCO)c3c2)cc(OC)c1OC	0	0	0	74	0	0	0	69
Cc1ncc(CN2CCC(N3CCC(C(=O)N4CCCC4)CC3)CC2)s1	0	0	0	0	0	0	-	-
COc1cccc(CN(C)C(=O)c2cc(-c3ccc(OC)c(OC)c3)nc3ccccc23)c1	0	0	0	55	0	0	0	-
O=C(OCC(=O)N1CCC(Cc2ccccc2)CC1)c1ccc(CO)cc1	0	0	0	0	0	-	-	-
COc1ccc(CCNc2cc(C)nc3c(-c4ccccc4OC)cnn23)cc1OC	0	0	0	0	0	0	-	-
COc1ccc(-c2cc(C(=O)N(C)CCc3ccc(OC)c(OC)c3)c3ccccc3n2)cc1	0	0	0	0	0	0	-	-
COc1ccc(N2C(=NC(=O)c3ccc(Br)cc3)SC3CS(=O)(=O)CC32)cc1 (stereo not given)	0	0	0	0	0	0	-	-
CC/C(=C\c1ccc(N(C)C)cc1)c1ccncc1	0	-	0	-	0	-	-	-
Cc1ccc(COc2ccccc2-c2cc(C(=O)N/N=C/c3cccnc3)[nH]n2)cc1	0	0	0	55	0	78	59	72
Cc1ccc(CN(C(=O)Cc2cccs2)C(C(=O)NC2CCCC2)c2ccncc2)cc1 (stereo not given)	0	0	0	0	0	0	-	-
CC1CNCCN1S(=O)(=O)c1cccc2cnccc12 (stereo not given)	0	0	0	55!	0	0	0	-
Oc1c(CN2CCCCC2)cc(Br)c2cccnc12	0	96	0	77	0	0	75	36
SMILES	NR3A LBD binder	Beta apoptosis	MPTP block	Mdm2 MdmX PPI	Gli-Sufu antag	CSC inhib	Mdm2-MdmX conf	FLuc counter
CC(OC(=O)Cc1c(F)cccc1Cl)C(=O)NC1CCCCC1C (stereo not given)	0	0	0	0	0	0	-	-
CCCCCCc1cc2cc(/C(N)=N/NC(=O)c3ccncc3)c(=O)oc2cc1O	0	0	0	65	0	0	0	-
COc1ccc(OC)c(NC(=O)c2oc3ccccc3c2NC(=O)C2CC2)c1	0	0	0	58	0	0	0	-
Cc1nn(-c2ccccc2)c2nc(-c3ccncc3)cc(C(=O)NCc3ccco3)c12	0	-	0	0	0	0	-	-
Cc1cc(C)c(S(=O)(=O)Nc2nnc(C(C)C)s2)c(C)c1	0	0	0	0	0	0	-	-
COC(=O)c1cc(Cl)c(NC(=O)/C=C/c2ccc(Cl)cc2)cc1OC	0	0	0	58	0	0	0	-
CC(=O)c1cc2c(cc1NC(=O)c1ccc(Cl)cc1)OCCO2	0	-	0	57	0	0	0	-
CC(=O)c1c(C)[nH]c(C(=O)Nc2cccc(S(=O)(=O)N3CCOCC3)c2)c1C	0	0	0	58	0	0	0	87
COc1ccc(S(=O)(=O)N2CCCCC2)cc1NC(=O)c1[nH]c(C)c(C(C)=O)c1C	0	-	0	82	0	-	59	43
COc1ccc(/C=C/c2c(-c3ccc(OC)cc3)oc3ccccc23)cc1	0	0	0	0	0	0	-	-
CC(C)c1ccc(/C=C2\SC(=O)N(CC(=O)NC3CCS(=O)(=O)C3)C2=O)cc1 (stereo not given)	0	0	0	0	0	0	-	-
COc1ccc(-c2cc(-c3ccccc3)c(C#N)c(S(C)(=O)=O)n2)cc1	0	0	0	90	0	0	0	-
CC(C)(CO)NCc1c(OCc2ccc(Cl)cc2)ccc2ccccc12	0	0	0	55	0	0	0	-
CCOC(=O)C(Cc1ccc(NC(=O)/C(=C/c2ccccc2)NC(=O)c2ccccc2)cc1)N1C(=O)c2ccccc2C1=O (stereo not given)	0	0	0	52	0	0	0	-
COc1cc(/C=C/[N+](=O)[O-])ccc1OCc1cccc(C(=O)O)c1	0	-	-	55.2	0	-	47.0	0
C#CCN(CC(=O)OCC)S(=O)(=O)CCNC1CC1	-	-	0	-	-	-	-	-
CCN(CC)CCN1c2ccccc2Sc2ccc3ccccc3c21	0	106	0	56	0	0	0	75
COCCOC(=O)c1[nH]c2c(c1C)C(=O)CC(c1ccco1)C2 (stereo not given)	0	0	0	0	0	0	-	-
COc1ccc2c(c1)c(/C=N/Nc1nc3ccccc3[nH]1)c(C)n2C	0	117.2	0	92.8	0	0	0	67.9
COc1cccc(-c2c(C(=O)N/N=C/c3ccc(C)o3)nnn2-c2nonc2N)c1	0	0	0	0	0	0	-	-
Cc1cccc(Oc2nc(-c3ccncc3)nc3ccccc23)c1	0	-	0	0	0	0	-	-
